In all, about 320,000 compounds went through this assay and about 1,400 (0.44%) were called active. The sample holds actives, similar compounds and a random draw of the others, so the mix is not that of the screen. A number with no mark means an inactive call.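 The calls were made as follows: active = percent inhibition above a per-plate cutoff, the plate mean of test compounds plus 3 SD (cut at about 30% in these data); inactive = the rest.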

The target in the assay is Female germline-specific tumor suppressor gld-1 (Caenorhabditis elegans) (UniProt Q17339). The assay can be described thus: GLD-1/TGE RNA complex disruptors, primary screen, biochemical, fluorescence polarization (AID 2280).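 Also: 0% = DMSO wells with GLD-1 and probe and 100% = wells lacking GLD-1.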 The settings on record: purified GLD-1 + fluorescein TGE RNA, at 5.96 µM, stronger effect = higher value. On the technique in general: In fluorescence polarisation assays a small probe gives low polarisation when free and higher when bound to something large.
Female germline-specific tumor suppressor gld-1 (Caenorhabditis elegans), sequence (Q17339 whole entry, looked up): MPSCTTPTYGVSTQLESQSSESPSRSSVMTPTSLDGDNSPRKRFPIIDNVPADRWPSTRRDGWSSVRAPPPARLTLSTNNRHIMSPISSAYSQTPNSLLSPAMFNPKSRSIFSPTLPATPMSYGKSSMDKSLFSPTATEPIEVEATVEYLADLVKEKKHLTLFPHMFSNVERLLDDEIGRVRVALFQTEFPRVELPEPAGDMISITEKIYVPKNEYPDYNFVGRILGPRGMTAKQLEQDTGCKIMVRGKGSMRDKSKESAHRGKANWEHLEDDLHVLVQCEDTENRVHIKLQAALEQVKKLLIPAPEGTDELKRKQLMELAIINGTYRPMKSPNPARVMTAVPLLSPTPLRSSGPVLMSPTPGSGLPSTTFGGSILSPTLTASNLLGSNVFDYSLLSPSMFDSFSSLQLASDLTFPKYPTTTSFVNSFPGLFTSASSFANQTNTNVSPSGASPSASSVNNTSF
As a reminder, the inhibition is the relative decrease from the control value, in per cent. Turning to `COc1cc(S(=O)(=O)N2CCN(C(=O)C3CC3)CC2)ccc1NC(C)=O`, the inhibition is 3.97%. As for `CCCn1c(C(C)Nc2nc(-c3ccc(C)cc3)cs2)nc2cc(Cl)c(N3CCCCC3)cc21` (centres undefined), the figure is 2.12%. Next, `CN(C(=O)COC(=O)c1cc(-c2ccco2)nc2ccccc12)C1CCS(=O)(=O)C1` (centres undefined): 24.7%.

As for `c1ccc(-n2nnnc2N2CCOCC2)cc1`, the inhibition was -16.6%.

`CCOc1ccc(C2=CC(c3ccccc3)n3ncnc3N2)cc1` (centres undefined): the inhibition is 11.7%.

Regarding `CC(C)N(C)C(=O)CCc1nnc(CCc2c[nH]c3ccccc23)o1`, the inhibition is 7.03%. Next, `C[C@H](CO)N1C[C@H](C)[C@@H](CN(C)Cc2ccc(-c3ccccc3)cc2)Oc2ccc(NC(=O)Cn3cnnn3)cc2C1=O`: 2.45%; `O=S(=O)([N-]c1nc2ccccc2nc1-[n+]1ccc(Cc2ccccc2)cc1)c1ccc(Br)s1`: 94.1% (active).

For `O=C(COC(=O)c1ccc(F)cc1)Nc1ccc2c(c1)OCO2`, the inhibition is 0.03%. For `Cc1ccc(S(=O)(=O)C(C#N)c2nc3ccccc3nc2N2CCCC2)cc1C` (centres undefined), the inhibition is 54.9% (active). Regarding `N#C/C(=C\c1ccccc1C(F)(F)F)C(=O)Nc1ccccc1F`, the inhibition is 0.78%.

Regarding `CC(Sc1nnc(-c2cccs2)n1C1CC1)C(=O)NCC1CCCO1` (centres undefined), the inhibition was -1.09%.

As for `CC1CCN(C(=O)Cn2nnnc2CN2CCOCC2)CC1`, the inhibition is 0.79%.

With `CC1CCCC(NC(=O)c2cccc(N3CCCC3=O)c2)C1C` (centres undefined), the inhibition is 2.8%. Consider `O=C1c2ccccc2-c2ncnc3c(N4CCOCC4)cc(N4CCOCC4)c1c23`, for which the inhibition is 47.9% (active). As for `C/C(=N\NC(=O)c1ccoc1C)c1ccccc1O`, the figure is 2.44%; as for `O=C(CN1CCN(Cc2ccc(F)cc2Cl)C1=O)NCc1cccs1`, 5.83%; as for `COc1ccc(CCN2C(=O)CC(N3CCC(C(N)=O)CC3)C2=O)cc1OC` (centres undefined), 1.78%. Consider `Cn1nc(-c2ccccc2)c(CSc2cccc(Cl)c2)c1Cl`, for which the inhibition is 3.82%. As to `CCn1c(SCc2ccccc2)nc2cc(OC)c(OC)cc2c1=O`, the inhibition was -3.64%. As for `Cc1cc2ccccc2n1CCC(=O)O`, the figure is 50.2% (active); as for `O=C(COC(=O)C1CC2CCCC(C1)C2=O)NC(=O)c1ccccc1` (centres undefined), 0.04%. As for `COc1cc2c(cc1NC(=O)COC(=O)/C=C/c1ccccc1)oc1ccccc12`, the inhibition is 1.91%. As for `C=CC[n+]1c(-c2ccc(C)cc2)csc1NNC(=O)Nc1ccccc1`, the figure is -11.8%; as for `COc1ccc(NS(=O)(=O)c2ccc(F)cc2F)cn1`, -1.42%; as for `CCOc1ccc(CNC(=O)C2CCC(=O)N2C2CCCC2)cc1OC` (centres undefined), 7.99%. Turning to `O=C(COC(=O)c1ccccc1C(=O)N1CCN(c2ccccc2)CC1)NCc1ccccc1`, the inhibition was 55.9% (active). As for `FC(F)(F)c1cccc(Nc2ncnc3ccccc23)c1`, the inhibition is 8.73%. As for `CSc1ccc(S(=O)(=O)Nc2cccc(F)c2)cc1`, the figure is 11.1%; as for `CCCCc1ccc(S(N)(=O)=O)cc1`, 6.14%; as for `Cc1nn(C)cc1C(=O)c1ccccc1`, 1.39%. Next, `COCCn1c(N)c(NCc2ccccc2)c(=O)[nH]c1=O`: 94.7% (active); `Cc1ccc(CNC(=O)C2CCCN2S(=O)(=O)c2ccc3c(c2)C(C)(C)C(=O)N3C)cc1` (centres undefined): -3.08%.

`COc1cccc(-n2c(SCC(=O)NC3CCS(=O)(=O)C3)nc3ccccc3c2=O)c1` (centres undefined): the inhibition was 1.53%.

As to `O=C(CCN1CCc2ccccc2C(O)(c2ccccc2)C1)c1ccc2c(c1)OCCO2` (centres undefined), the inhibition was 8.71%.

Consider `O=S(=O)(c1ccc(Cl)cc1)N1CCCN(c2ccc(C(F)(F)F)cn2)CC1`, for which the inhibition is 3.79%. In the case of `Cc1ccc(C(=O)NCC(=O)OCC(=O)Nc2cccc(S(=O)(=O)N3CCCC3)c2)cc1C`, the inhibition was 7.23%. For `CCCn1c(C2CCCN2c2nc(-c3ccc(OC)cc3)cs2)nc2ccccc21` (centres undefined), the inhibition was 9.35%.

Consider `COc1ccc(C(C(=O)NC(C)(C)C)N(Cc2ccc(F)cc2)C(=O)CCC(=O)Nc2cc(C)on2)cc1` (centres undefined), for which the inhibition was 3.47%. As for `Cc1ccc(/C=N/NC(=O)CSc2nc3ccccc3o2)cc1`, the figure is 13.4%; as for `O=C1c2ccccc2C(=O)c2c1cccc2N1CCN(CCO)CC1`, 48.6% (active). `CC1CCCCC1NC(=O)Cn1c(=O)cnc2ccccc21` (centres undefined): the inhibition is -4.13%.

Consider `O=C(COC(=O)Cn1cnc2ccccc21)Nc1cccc2c1C(=O)c1ccccc1C2=O`, for which the inhibition is 78.6% (active). As for `O=C1NCCn2nc3ccccc3c21`, the figure is -0.55%; as for `COc1ccc(/C=C(\C#N)c2c[nH]c3ccccc23)cc1`, 8.67%; as for `CCC(C)[C@@H](C(=O)N1CCNCC1)n1cc(CCCCN)nn1` (some centres undefined), 3.86%. As for `COc1ccc(OC)c(NC(=O)N[C@H](Cc2ccccc2)C(=O)NN)c1`, the inhibition was 6.48%. In the case of `CCOC(=O)CN(C)S(=O)(=O)c1ccc(-c2cc(C(=O)OC)sc2C(F)(F)F)cc1`, the inhibition was 9.97%. As for `Cc1cc2ccccc2n1CCNC(=O)COc1ccc2ccccc2c1`, the figure is 7.21%; as for `CSc1ccccc1NC(=O)C(C)N1C(=O)c2ccccc2S1(=O)=O` (centres undefined), -0.85%. Next, `COc1ccc(C(=O)CN2C(=O)NC3(CCc4ccccc43)C2=O)c(OC)c1` (centres undefined): 0.18%; `Cc1csc(/N=C/N(C)C)c1C#N`: 7.85%. As for `COc1cc(C(=O)NCc2ccc3c(c2)cc(C)n3C)cc(OC)c1OC`, the figure is 34.8% (active); as for `CCOC(=O)C1CCN(C(=O)CC2C(=O)N(Cc3ccccc3)C(C)c3nc4ccccc4n32)CC1` (centres undefined), 3.57%. Consider `O=C1CN(C(=O)COC(=O)c2cnc(Cl)c(Cl)c2)c2ccccc2N1`, for which the inhibition is 6.14%. Next, `O=C(NCc1ccccn1)c1ccc2nc(-c3ccco3)c(-c3ccco3)nc2c1`: 20.3%; `CC(C)c1ccc(C2C(C(=O)c3ccco3)=C(O)C(=O)N2CC2CCCO2)cc1` (centres undefined): 4.96%; `CC/C(C)=N/Nc1nc2sc3c(c2c(=O)[nH]1)CC(C)(C)OC3`: 62.3% (active).

Turning to `Cc1ccc(CNC(=O)c2cccc3c2C(=O)c2ccc(N4CCC(C)CC4)cc2S3(=O)=O)cc1`, the inhibition is 124% (active).

Regarding `CC(C)OC(=O)C(C#N)c1nc2ccccc2nc1N1CCN(Cc2ccccc2)CC1` (centres undefined), the inhibition was 6.85%. Next, `CN(C)/C=C(/C(=O)c1ccc(F)cc1)S(=O)(=O)c1ccc(F)cc1`: 3.44%; `Oc1ccc2ccccc2c1N=Nc1nccs1`: 33.5% (active).

For the molecule `O=S(=O)(NCc1cccnc1)c1ccc(Br)s1`, the inhibition was 2.39%.

With `CC(C)(C)CN1CCNC(=O)C1CC(=O)NC1Cc2ccccc2C1` (centres undefined), the inhibition was 8.53%. Next, `Cc1nn(Cc2ccccc2)c(C)c1CNC(=O)c1ccc(F)c(S(=O)(=O)N2CCOCC2)c1`: 103% (active); `C[C@H](NC(=O)c1nc[nH]c1C(=O)N[C@@H](C)C(=O)OC(C)(C)C)C(=O)OC(C)(C)C`: 0.74%. `COc1ccccc1-n1c(SCC(=O)Nc2cccc(C(=O)O)c2)nnc1-c1ccccc1O`: the inhibition was 6.18%. Next, `O=C(OCC1O[C@@H](OC(=O)c2cc(O)c(O)c(O)c2)[C@@H](OC(=O)c2cc(O)c(O)c(O)c2)[C@@H](OC(=O)c2cc(O)c(O)c(O)c2)[C@@H]1OC(=O)c1cc(O)c(O)c(O)c1)c1cc(O)c(O)c(O)c1` (some centres undefined): 34.6% (active); `CC[C@]1(O)CC2CN(CCc3c([nH]c4ccccc34)[C@@](C(=O)OC)(c3cc4c(cc3OC)N(C=O)[C@H]3[C@@](O)(C(=O)OC)[C@H](OC(C)=O)[C@]5(CC)C=CCN6CC[C@]43[C@@H]65)C2)C1` (some centres undefined): 8%; `Cc1ccc(S(=O)(=O)N2CCOCC2)cc1C(=O)OC1CCCCC1=O` (centres undefined): -3.51%.

Regarding `CSCCNC(=O)c1ccc2nc(Cc3ccccc3F)oc2c1`, the inhibition was -1.35%. For the molecule `Cc1c(CN2CCCCC2)c(O)n(CCO)c(=O)c1C#N`, the inhibition was 7.69%. For `CS(=O)(=O)c1ccc(C(=O)NNC(=O)c2cccs2)cc1`, the inhibition is 1.25%. As to `COc1ccc(-c2nc(CS(=O)CC(=O)NCc3ccccn3)c(C)o2)cc1` (centres undefined), the inhibition was 81.7% (active). On to `CC(C)CCn1c(=O)c2c(nc3n2CCCN3Cc2ccccc2)n(C)c1=O`, for which the inhibition was 2.24%. Consider `CC(=O)Nc1nc2ccccc2n1Cc1ccc(C)cc1`, for which the inhibition is 0.42%.

Take `COc1cc(C2C(C(=O)c3ccco3)=C(O)C(=O)N2c2cc(C)on2)ccc1OCc1ccccc1` (centres undefined): the inhibition was -1.87%.

With `O=C(C1=C(O)C(=O)N(CCOCCO)C1c1ccccn1)c1cccs1` (centres undefined), the inhibition was 5.95%. Turning to `COc1ccc(Cl)cc1NC(=O)COC(=O)c1ccc(Br)o1`, the inhibition was -3.63%. As for `COc1cc2c(C(=O)N3CCN(C)CC3)c(CSc3ccccc3)n(C)c2cc1Br`, the figure is 0.62%. Next, `Cc1ccc(C(=O)NC(=S)Nc2ccccc2C)cc1`: -1.38%; `COc1cccc(NC(=O)CN(C)CC(=O)c2c(N)n(Cc3ccccc3)c(=O)n(C)c2=O)c1`: 3.38%; `CN1C(=O)c2cccc3c(N)ccc(c23)C1=O`: 198% (active). As to `COc1cc(C(=O)N2C(=O)c3cccc(N)c3C2=O)cc(OC)c1OC`, the inhibition is 10.9%. Regarding `O=C(C1=C(O)C(=O)N(c2ncccn2)C1c1cccs1)c1ccco1` (centres undefined), the inhibition was 110% (active). Next, `CS(=O)(=O)N1CCN(C(=O)CSc2ccccc2)CC1`: 2.68%. Next, `CSCCC(NS(=O)(=O)c1ccc2c(c1)oc(=O)n2C)C(=O)NCc1ccccc1` (centres undefined): 4.5%.

`COC(=O)c1cc(C(=O)N(Cc2ccccc2)c2ccccn2)cc([N+](=O)[O-])c1`: the inhibition is 3.82%. Next, `CC(C)OC(=O)CN1C(=O)C(=O)c2ccccc21`: -0.34%.
